Assay results published in PubChem BioAssay (EPA / NIEHS).
Calls of active or inactive are those of the source. The calls were made as follows: active = hit-call score of the fitted dose curve at least 0.9, where 1 is the maximum; inactive = score below 0.9.

Key:
Settings in all cases: mRNA level, 48 h; actives raise or lower the signal
[1] = read-out: CYP2C8 (gene 1558); experiment: LTEA_HepaRG_CYP2C8: Life Technologies and Expression Analysis (LTEA) Assay for CYP2C8 using HepaRG (AID 2283483)
Method in brief: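 This is a transcriptional endpoint in HepaRG cultures: 48 h exposure, highest concentration 100 uM. CYP2C8 mRNA is quantified by TaqMan qRT-PCR.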

[2] = read-out: CYP2C9 (gene 1559); experiment: LTEA_HepaRG_CYP2C9: Life Technologies and Expression Analysis (LTEA) Assay for CYP2C9 using HepaRG (AID 2283484)
Method in brief: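 Eight-point concentration-response (highest 100 uM, half-log dilutions) in HepaRG cells for 48 h; CYP2C9 expression by qRT-PCR normalized to ACTB, GAPDH, POLR2A. Bidirectional fit, DMSO baseline.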

[3] = read-out: CYP4A11 (gene 1579); experiment: LTEA_HepaRG_CYP4A11: Life Technologies and Expression Analysis (LTEA) Assay for CYP4A11 using HepaRG (AID 2283486)
Method in brief: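 CYP4A11 transcript levels were quantified by TaqMan qRT-PCR after HepaRG human liver cells were treated for 48 hours with test chemicals (top 100 uM, half-log dilutions, 0.5% DMSO). Gain or loss of signal was fitted relative to DMSO.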

[4] = read-out: DNA damage-inducible transcript 3 (DDIT3), DDIT3 (gene 1649); experiment: LTEA_HepaRG_DDIT3: Life Technologies and Expression Analysis (LTEA) Assay for DNA damage-inducible transcript 3 (DDIT3) using HepaRG (AID 2283488)
Method in brief: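 DDIT3 transcript was quantified by qRT-PCR with ACTB/GAPDH/POLR2A normalization after 48 h chemical treatment of differentiated HepaRG cells in 0.5% DMSO. Dosing was eight-point, half-log, top 100 uM, duplicate wells. Curves fitted bidirectionally versus DMSO.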

[5] = read-out: Early growth response protein 1 (EGR1) transcription factor, EGR1 (gene 1958); experiment: LTEA_HepaRG_EGR1: Life Technologies and Expression Analysis (LTEA) Assay for Early growth response protein 1 (EGR1) transcription factor using HepaRG (AID 2283490)
Method in brief: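 EGR1 expression change in human HepaRG after 48 h chemical exposure, assessed by housekeeping-normalized qRT-PCR; concentration-response up to 100 uM, fitted in both directions against DMSO controls.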

[6] = read-out: Ezrin (EZR), EZR (gene 7430); experiment: LTEA_HepaRG_EZR: Life Technologies and Expression Analysis (LTEA) Assay for Ezrin (EZR) using HepaRG (AID 2283491)
Method in brief: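 EZR transcript levels came from Fluidigm qRT-PCR and were normalized to three housekeeping genes after 48 h chemical exposure of HepaRG cells. Dosing used an 8-point half-log series with a 100 uM top concentration in 0.5% DMSO, tested in duplicate; both directions were fitted versus vehicle.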

[7] = read-out: Cytochrome P450 3A7 (Homo sapiens) (UniProt P24462); experiment: LTEA_HepaRG_CYP3A7: Life Technologies and Expression Analysis (LTEA) Assay for CYP3A7 using HepaRG (AID 2283492)
Method in brief: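 CYP3A7 transcript levels were read by TaqMan qRT-PCR on Fluidigm arrays after 48 h chemical exposure of human HepaRG cells, with housekeeping-gene normalisation. Eight half-log concentrations up to 100 uM in 0.5% DMSO were tested in duplicate.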

[8] = read-out: CYP3A5 (gene 1577); experiment: LTEA_HepaRG_CYP3A5: Life Technologies and Expression Analysis (LTEA) Assay for CYP3A5 using HepaRG (AID 2283493)
Method in brief: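 mRNA levels were quantified by qRT-PCR on Fluidigm arrays and normalized to three housekeeping genes. Differentiated HepaRG cells received 48 h exposure (top 100 uM, half-log steps, 0.5% DMSO vehicle, duplicate); bidirectional fitting versus DMSO.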

[9] = read-out: Fatty Acid-Binding Protein 1 (FABP1), FABP1 (gene 2168); experiment: LTEA_HepaRG_FABP1: Life Technologies and Expression Analysis (LTEA) Assay for Fatty Acid-Binding Protein 1 (FABP1) using HepaRG (AID 2283494)
Method in brief: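 Values reflect bidirectional concentration-response fitting of FABP1 mRNA change against 0.5% DMSO controls. Human HepaRG cultures received eight half-log doses (top 100 uM) for 48 h; expression quantified by TaqMan qRT-PCR with housekeeping-gene normalization.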

[10] = read-out: Cytochrome P450 4A22 (Homo sapiens) (UniProt Q5TCH4); experiment: LTEA_HepaRG_CYP4A22: Life Technologies and Expression Analysis (LTEA) Assay for Cytochrome P450 4A22 (CYP4A22) using HepaRG (AID 2283495)
Method in brief: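 HepaRG, 48 h post-plating -> serum-free induction medium; dosed 48 h, duplicate, 8 conc. (100 uM top, half-log), 0.5% DMSO. Readout: CYP4A22 mRNA by qRT-PCR, ACTB/GAPDH/POLR2A normalization; gain/loss fit relative to DMSO.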

[11] = read-out: Cytochrome P450 7A1 (Homo sapiens) (UniProt P22680); experiment: LTEA_HepaRG_CYP7A1: Life Technologies and Expression Analysis (LTEA) Assay for Cytochrome P450 7A1 (CYP7A1) using HepaRG (AID 2283496)
Method in brief: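 HepaRG, 48 h exposure, 8-pt half-log series from 100 uM, 0.5% DMSO vehicle, duplicates. Readout: TaqMan qRT-PCR mRNA vs three housekeeping genes; bidirectional curve fit against DMSO baseline.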

[12] = read-out: Glutathione S-Transferase (GSTA2), GSTA2 (gene 2939); experiment: LTEA_HepaRG_GSTA2: Life Technologies and Expression Analysis (LTEA) Assay for Glutathione S-Transferase (GSTA2) using HepaRG (AID 2283497)
Method in brief: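 Oxidative-stress marker GSTA2 is quantified by TaqMan qRT-PCR in HepaRG cultures treated 48 h across an eight-point range to 100 uM. Expression is normalized to endogenous controls and compared with 0.5% DMSO vehicle.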

[13] = read-out: Glutamate-cysteine ligase catalytic (GCLC), GCLC (gene 2729); experiment: LTEA_HepaRG_GCLC: Life Technologies and Expression Analysis (LTEA) Assay for Glutamate-cysteine ligase catalytic (GCLC) using HepaRG (AID 2283498)
Method in brief: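 Oxidative-stress marker GCLC is measured as mRNA change in human HepaRG liver cells after 48 h chemical treatment in 0.5% DMSO, eight concentrations from 100 uM. Activity is fitted bidirectionally against vehicle.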

[14] = read-out: growth arrest and DNA damage 45 (GADD45G), GADD45G (gene 10912); experiment: LTEA_HepaRG_GADD45G: Life Technologies and Expression Analysis (LTEA) Assay for growth arrest and DNA damage 45 (GADD45G) using HepaRG (AID 2283499)
Method in brief: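 HepaRG, 48 h exposure, top 100 uM, half-log 8-point series, 0.5% DMSO vehicle, duplicates. Readout: GADD45G transcript by qRT-PCR (Fluidigm array), housekeeping-normalised (ACTB/GAPDH/POLR2A). Bidirectional curve fit vs DMSO baseline.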

[15] = read-out: Glutamate-cysteine ligase regulatory (GCLM), GCLM (gene 2730); experiment: LTEA_HepaRG_GCLM: Life Technologies and Expression Analysis (LTEA) Assay for Glutamate-cysteine ligase regulatory (GCLM) using HepaRG (AID 2283500)
Method in brief: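 GCLM expression quantified by qRT-PCR, normalized to three housekeeping genes, after 48 h chemical treatment of HepaRG cells in duplicate at 8 concentrations (top 100 uM, half-log steps, 0.5% DMSO). Changes fitted both directions against vehicle.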

[16] = read-out: Glutathione S-transferase M3 (GSTM3), GSTM3 (gene 2947); experiment: LTEA_HepaRG_GSTM3: Life Technologies and Expression Analysis (LTEA) Assay for Glutathione S-transferase M3 (GSTM3) using HepaRG (AID 2283501)
Method in brief: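 qRT-PCR read-out of GSTM3 transcript, normalized to three housekeeping genes, from human HepaRG cells after 48 h chemical exposure. Eight-point half-log series, top 100 uM, 0.5% DMSO vehicle; gain or loss fitted relative to DMSO baseline.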

[17] = read-out: Heat shock 70 kDa protein 1 (HSPA1A), gene 3303; experiment: LTEA_HepaRG_HSPA1A: Life Technologies and Expression Analysis (LTEA) Assay for Heat shock 70 kDa protein 1 (HSPA1A) using HepaRG (AID 2283502)
Method in brief: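 HSPA1A expression measured by qRT-PCR with ACTB/GAPDH/POLR2A normalization; curves fitted in both directions relative to DMSO vehicle. Exposure: 48 h in HepaRG cells, duplicate 8-point half-log series from 100 uM, 0.5% DMSO, serum-free induction medium.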

Measured: AC50

Sequence of Cytochrome P450 3A7 (Homo sapiens) (P24462 whole entry, looked up): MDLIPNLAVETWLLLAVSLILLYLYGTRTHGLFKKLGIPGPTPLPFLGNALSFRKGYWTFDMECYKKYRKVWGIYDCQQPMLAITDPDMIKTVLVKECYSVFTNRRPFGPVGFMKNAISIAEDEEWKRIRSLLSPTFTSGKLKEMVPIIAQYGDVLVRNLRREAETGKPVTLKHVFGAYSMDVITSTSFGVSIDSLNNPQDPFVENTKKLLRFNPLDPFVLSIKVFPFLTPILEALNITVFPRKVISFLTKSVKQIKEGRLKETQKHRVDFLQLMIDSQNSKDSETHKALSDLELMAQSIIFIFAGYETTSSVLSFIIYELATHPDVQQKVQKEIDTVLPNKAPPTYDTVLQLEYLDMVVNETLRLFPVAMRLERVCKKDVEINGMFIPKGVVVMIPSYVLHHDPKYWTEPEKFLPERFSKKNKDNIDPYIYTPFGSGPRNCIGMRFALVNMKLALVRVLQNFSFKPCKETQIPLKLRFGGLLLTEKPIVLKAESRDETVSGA

COC(=O)N(OC)c1ccccc1COc1ccn(-c2ccc(Cl)cc2)n1
active: [1] 77.9 µM | [2] 74.7 µM | [4] 60.9 µM | [7] 74 µM | [8] 87 µM | [9] 80.4 µM | [10] 15.8 µM | [11] 71.9 µM | [12] 78.7 µM | [13] 80.8 µM | [14] 79.5 µM | [15] 50 µM | [16] 80.3 µM | [17] 12 µM
inactive: [3] | [5] | [6]

CCNc1nc(Cl)nc(NC(C)C)n1
active: [1] 31.5 µM | [3] 50 µM | [10] 50 µM
inactive: all other assays above

CCCCOC(=O)c1ccccc1C(=O)OCCCC
inactive: all assays above

COP(N)(=O)SC (centres undefined)
inactive: all assays above

CCON=C(CC)C1=C(O)CC(c2c(C)cc(C)cc2C)CC1=O (centres undefined)
active: [1] 50 µM | [3] 25 µM | [10] 18.9 µM
not listed: [7]
inactive: all other assays above
